From PubChem BioAssay (NCI)
This is part of a sample that, as a whole, favours compounds with a hit. Of some 83,000 tested, about 20% had one in any assay.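 48-hour exposure, single concentration, 96-well plates; percent growth endpoint where 0 means no net growth. Active: below 10.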 Values without a mark were called inactive. Activity calls are given as the source filed them.

Key:
Assay in all cases: NCI-60 one-dose screen, 48 h (100 = growth as untreated, 0 = no growth, -100 = all killed)
Conditions in all cases: 10 µM unless noted
[1] = system: NCI-H23 lung
[2] = system: NCI-H226 lung
[3] = system: NCI-H322M lung
[4] = system: HOP-62 NSCLC
[5] = system: NCI-H460 lung
[6] = system: HOP-92 NSCLC
[7] = system: NCI-H522 lung
[8] = system: A549/ATCC NSCLC
[9] = system: 786-0 renal
[10] = system: COLO 205 colon
[11] = system: DU-145 prostate
[12] = system: K-562 leukemia
[13] = system: MALME-3M melanoma
[14] = system: MDA-MB-231 breast
[15] = system: RXF 393 renal
[16] = system: SF-268 CNS
[17] = system: SF-295 CNS
[18] = system: SF-539 CNS
[19] = system: UACC-257 melanoma
[20] = system: M14 melanoma

| SMILES | growth [1] [%] | growth [2] | growth [3] | growth [4] [%] | growth [5] | growth [6] | growth [7] | growth [8] | growth [9] | growth [10] | growth [11] [%] | growth [12] | growth [13] [%] | growth [14] [%] | growth [15] | growth [16] [%] | growth [17] | growth [18] | growth [19] | growth [20] |
| --- | --- | --- | --- | --- | --- | --- | --- | --- | --- | --- | --- | --- | --- | --- | --- | --- | --- | --- | --- | --- |
| O[C@@H]1CCO[C@H](c2ccc3ccccc3c2)C1 | 95.3 | 96.8% | 104% | 99.5 | 107% | 93.1% | 87.9% | 96.7% | 98.7% | 106% | 102 | 98.3% | 96.7 | 104 | 97% | 96.2 | 102% | 98.9% | 98.5% | 101% |
| C[C@]12O[C@H]1[C@H](O)c1c(cc(O)c3c1C(=O)c1cccc(O)c1-3)C2=O | 99 | 85.7% | 102% | 96.5 | 99.1% | 101% | 87.8% | 92.9% | 104% | 106% | 111 | 93.9% | 100 | 94 | 123% | 107 | 102% | 99.6% | 89% | 89.8% |
| O=C1COc2ccccc2C(=O)N1CCCCNc1ccccc1 | 98.9 | 91.7% | 99.5% | 73.5 | 98.7% | 64.8% | 68.9% | 64.9% | 70.8% | 101% | 96.3 | 68.5% | 102 | 88.8 | 123% | 73.2 | 96.3% | 63.2% | 105% | 99.1% |
| O=C1/C(=C/c2cccc3cnccc23)Cc2cc(F)ccc21 | 87.7 | 73.8% | 93.9% | 65.1 | 95.9% | 75.3% | 78.4% | 98.7% | 97.4% | 81.8% | 104 | 96.1% | 97.9 | 93.4 | 112% | 98.8 | 88.4% | 94.1% | 113% | 87.7% |
| O=C(Nc1cccc(-n2ccc3c(NC(=O)c4ccccc4)ncnc32)c1)Nc1ccc(Cl)c(C(F)(F)F)c1 | 31.9 | 55.1% | 60.2% | 56.8 | 14.4% | 29.2% | 11.8% | 28.3% | 53.2% | 20.9% | 42.2 | 13.6% | 46.5 | 42.3 | 14.6% | 38.1 | 14.2% | 39.1% | 36% | 28.1% |
| Cc1cc(SCc2ccc(Cl)cc2Cl)nc(SCc2ccc(Cl)cc2Cl)n1 | 98.2 | 96% | 96.5% | 108 | 104% | 112% | 89.1% | 96.6% | 103% | 113% | 105 | 110% | 88.9 | 101 | 108% | 102 | 95.8% | 98% | 98.8% | 97.5% |
| O=c1c2ccccc2sc2c(N3CCCC3)nc3ccccc3c12 | 88.7 | 81.3% | 110% | 97.7 | 96.7% | 70.8% | 100% | 103% | 102% | 116% | 99 | 86.5% | 136 | 90.5 | 103% | 98.9 | 115% | 102% | 106% | 114% |
| COc1ccc(OC)c(NCC(=O)n2nc(/C=C\c3ccc(O)c(OC)c3)cc2/C=C\c2ccc(O)c(OC)c2)c1 | 19.1 | 29% | 29.5% | 11.8 | 8.27% (active) | 34.5% | -19.3% (active) | 21.4% | -7.3% (active) | -46.8% (active) | 22.9 | 4.4% (active) | 23.3 | 15.7 | -49.5% (active) | 23.1 | 24% | 0.158% (active) | 30.2% | 16.5% |
| O=S(=O)(O)c1ccc(F)cc1 | 96.1 | 103% | 97.3% | 92.6 | 111% | 116% | 82.8% | 101% | 103% | 114% | 103 | 85% | 90.7 | 112 | 116% | 93.2 | 96.1% | 102% | 111% | 98.1% |
| O=c1c2ccccc2sc2c(NCCN3CCOCC3)nc3ccccc3c12 | 68 | 59.2% | 104% | 52 | 27.3% | 24.8% | 63.1% | 43.1% | 48.5% | 21.9% | 56 | -11.7% (active) | 52.2 | 28.9 | 11.8% | 66.9 | -7.24% (active) | 47.3% | 79.8% | 5.59% (active) |
| CCCCCCCC(=O)SCC/C=C/[C@@H]1CC(=O)NCc2nc(cs2)C2=N[C@@](C)(CS2)C(=O)N[C@@H](C(C)C)C(=O)N1 | 16.5 | 3.64% (active) | 1.39% (active) | 12.1 | 9.84% (active) | -10.5% (active) | -27.4% (active) | 0.822% (active) | 17.2% | -71.8% (active) | 10.9 | 6.8% (active) | 10.8 | 11.4 | -52.8% (active) | 18 | 2.96% (active) | 25% | -19.6% (active) | 15.5% |
| CN1CCN(C(=O)/C=C/c2ccc([N+](=O)[O-])o2)CC1 | 98.1 | 110% | 111% | 134 | 91% | 85.9% | 4.39% (active) | 53.8% | 110% | 76.2% | 92.6 | 86.6% | 22.6 | 87.8 | -14.9% (active) | 87.6 | 134% | 107% | 1.85% (active) | 92.4% |
| O=C1COc2ccccc2C(=O)N1CCCCN1CCCCC1 | 94 | 93% | 104% | 78.2 | 104% | 61.5% | 71.5% | 96.4% | 82.4% | 87.6% | 93.7 | 50% | 93.8 | 109 | 118% | 100 | 93.9% | 102% | 102% | 91.9% |
| O=C(CSc1nnc(-c2cc3c([nH]c4ccccc43)c(-c3cccc(O)c3)n2)n1-c1ccccc1)c1ccccc1 | 80.2 | 93.4% | 89.7% | 59.3 | 65.3% | 67.6% | 23% | 69.9% | 18.8% | 105% | 47.8 | 21.8% | 55.4 | 78 | -11.4% (active) | 63.1 | 16.8% | 33.1% | 93.3% | 30% |
| COc1ccc2c(-c3ccc(F)cc3)c(C#N)c(=NC(C)=O)oc2c1 | 53.8 | 89.6% | 58.2% | 62.8 | 23.3% | 70.6% | 5.83% (active) | 53.4% | 33.4% | 106% | 49.6 | 8% (active) | 53.7 | 54.7 | 36% | 52.7 | 37.9% | 28.4% | 72% | 19.8% |
